Hit rate of the full screen: of about 1,200 compounds, about 110 (9.2%) were called active. Another 8% or so got no clear call; they are omitted.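 The calls were made as follows: active = pathway reporter half-maximal dose under half the control reporter's, or control reporter unaffected while pathway reporter is inhibited; inconclusive = either signal flat at 30 to 70% inhibition or poorly fitted; inactive = the rest.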 The list is a sample of the results. Measured potencies and affinities stand elsewhere.
Test: LMP1 TES1 pathway selectivity over dsRED control – imaging, HEK293T, dual-color eGFP/dsRED, cherry-picks, selectivity assay for LMP1 NF-kB inhibitor project, dose response (AID 588398);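 also: 0% = median of neutral control wells and -100% = median of MG132 positive control wells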
Conditions: 48 h; HEK293T Tet-On dsRED counter-screen channel, at 19.5 µM (top of the series); activity change, negative = inhibition: at the top concentration

| SMILES | activity change, negative = inhibition |
| --- | --- |
| CC1CCN(CCOc2ccc(C(=O)c3ccccc3)cc2)CC1 | 36.3% (inactive) |
| CCC(C)[C@H](NC(=O)NCc1cccnc1)C(=O)OC (some centres not stated) | 4.65% (inactive) |
| Cc1cc(C(=O)COc2cccnc2[N+](=O)[O-])c(C)n1-c1ccccc1F | -11.3% (inactive) |
| CCOc1ccc(Nc2ncnc3ccc([N+](=O)[O-])cc23)cc1 | -42.1% (inactive) |
| O=C1CCCCC1Sc1nnc(-c2ccc3c(c2)OCO3)o1 (configuration not stated) | 4.25% (inactive) |
| C=CCn1c(=O)/c(=C/c2ccc(Cl)cc2)s/c1=C(\C#N)c1nnc2n1CCCCC2 | -6.95% (inactive) |
| Cc1ccc(OCC(=O)NNC(=S)NC(=O)C2CCCCC2)c(C)c1 | 10.5% (inactive) |
| Cc1cc(NC(=O)c2ccc(C)s2)n(-c2nc3ccccc3[nH]2)n1 | 55.5% (inactive) |
| COc1ccc(OC)c(NC(=O)COC(=O)COc2ccc(Nc3ccccc3)cc2)c1 | -1.56% (inactive) |
| C(=Cc1cnc2ccccc2n1)c1ccc2c(c1)OCO2 | 7.85% (inactive) |
| CCOc1ccc(NC(=O)c2ccc(N3CC4CC(C3)c3cccc(=O)n3C4)c(NC(=O)c3cccnc3)c2)cc1 (configuration not stated) | 21.6% (inactive) |
| COc1ccc(N2C(=O)C(Cl)=C(NCc3ccccc3)C2=O)cc1 | -1.67% (inactive) |
| CCOc1ccccc1/C=C/c1onc(C)c1S(=O)(=O)N1CCC(C(=O)N(CC)CC)CC1 | -12.9% (inactive) |
| Cc1ccc(S(=O)(=O)N2CCN(C(=O)COC(=O)COc3ccc(Cl)cc3)CC2)c(C)c1 | -2.22% (inactive) |
| CCOC(=O)N1CCC(NC(=O)C2CCCN(Cc3nc(-c4cccc(Cl)c4)oc3C)C2)CC1 (configuration not stated) | 6.91% (inactive) |
| COc1ccc(S(=O)(=O)N2CCCCCC2)cc1C(=O)OCc1cccc(OC)c1OC | 0.989% (inactive) |
| Fc1cccc(Cl)c1/C=N/n1c(-c2cccnc2)n[nH]c1=S | 10.6% (inactive) |
| CC(=O)c1cccc(NC(=O)Nc2ccc(C(=O)N3CCOCC3)cc2)c1 | -34.4% (inactive) |
| O=C(c1ccccc1Br)N1CCN(Cc2ccc3c(c2)OCO3)CC1 | -23.1% (inactive) |
| CCC(=O)NC(c1ccc(Cl)cc1Cl)c1ccc2cccnc2c1O (configuration not stated) | -96.5% (inactive) |
| CC(=O)NC(c1ccc(Cl)cc1)c1ccc2cccnc2c1O (configuration not stated) | -97.4% (inactive) |
| Cc1ccc2[nH]c3c(c2c1)CCCC3NC(=O)CCl (configuration not stated) | -99.7% (inactive) |

| SMILES | activity change, negative = inhibition |
| --- | --- |
| Cc1cccc(-n2c(O)c(C=Nc3c(C)n(C)n(-c4ccccc4)c3=O)c3ccccc3c2=O)n1 | 13.3% (inactive) |
| CC(=O)OC1CCC2(C)C(CCC3C4CC=C(C(C)=O)C4(C)OC(=O)CC32)C1 (configuration not stated) | -18.4% (inactive) |
| O=C1NC(=O)/C(=C\c2ccc(OCc3cccc(C(=O)O)c3)c(Cl)c2)N1 | 19.6% (inactive) |
| CN1CCN(C(=O)C2=C[C@@H](C(C)(C)C)C[C@@H](OCc3ccc(CO)cc3)O2)CC1 | 0.267% (inactive) |
| COc1ccc(N2CCN(CCNC(=O)CCCn3c(=O)[nH]c4cc(Cl)ccc4c3=O)CC2)cc1 | 0.649% (inactive) |
| CCn1c(SC(C)C)nnc1-c1c[nH]c2ccccc12 | 5.13% (inactive) |
| CCn1c2ccccc2c2cc(/C=N/NC(=O)c3cc(O)cc(O)c3)ccc21 | -72.5% [HEK293T LMP1 TES1-eGFP reporter, at 6.8 µM] (inactive) |
| CCn1c2ccccc2c2cc(/C=N/NC(=O)c3ccncc3)ccc21 | -99% (inactive) |
| CC1CC(C)C(=O)C(C(CC2CC(=O)NC(=O)C2)OC(=O)CC(=O)c2ccccc2)C1 (configuration not stated) | -83.3% (inactive) |
| COc1cc(C(c2sc3nc(C)nn3c2O)N2CCc3ccccc3C2)cc(OC)c1OC (configuration not stated) | 23.8% (inactive) |
| CCOc1ccccc1NC(=O)Cn1c(=O)sc2ccccc21 | -18.1% (inactive) |
| O=C(NC(c1ccc(Cl)cc1)c1cc(Cl)c2cccnc2c1O)c1cccnc1 (configuration not stated) | -5.67% (inactive) |
| CCOc1cc(Br)cc(/C=N/NC(=O)c2cccnc2)c1O | 7.87% (inactive) |
| Cc1cc(N2CCOCC2)c2c(N)c(Br)cc(C)c2n1 | -92.6% (inactive) |
| CC1CC(C)CN(S(=O)(=O)c2ccc(NC(=O)CCN3C(=O)C4CC=CCC4C3=O)cc2)C1 (configuration not stated) | -14% (inactive) |
| CCN(CC)S(=O)(=O)c1cccc(-n2c(O)c(C=Nc3ccccc3C(=O)O)c3ccccc3c2=O)c1 | 13.8% (inactive) |
| Cc1ccc(CN2C(=O)CCC2C(=O)NCCCN2CCC(C)CC2)cc1 (configuration not stated) | 8.48% (inactive) |
| Cn1cc(SCC(=O)NCC2CCCO2)c2ccccc21 (configuration not stated) | 7.65% (inactive) |
| O=Cc1ccc(-c2cccs2)s1 | -98.5% (inactive) |
| COc1ccc(NC(=O)CCS(=O)(=O)c2ccc3c(c2)CCN3C(C)=O)cc1 | 6.17% (inactive) |
| C=CCn1c(C)c(C(C)=O)c(N2CCN(C(c3ccccc3)c3ccccc3)CC2)nc1=S | -16.5% (inactive) |
| O=C(N/N=C/c1cccs1)c1n[nH]c2c1CCCC2 | 10.9% (inactive) |

| SMILES | activity change, negative = inhibition |
| --- | --- |
| COc1cc2oc(=O)cc(-c3ccc(-c4ccc(N(C)C)cc4)cc3)c2c(OC)c1OC | 56.6% (inactive) |
| COc1ccc(C=Cc2ccc3ccccc3n2)c(OC)c1 | 10.7% (inactive) |
| COc1ccc(C(=O)NCCNc2nc3cc(C)c(C)cc3cc2C)cc1 | 14% (inactive) |
| O=C(c1sc2cc([N+](=O)[O-])ccc2c1Cl)N1CCOCC1 | -12.8% (inactive) |
| O=C(N/N=C/c1sc2ccccc2c1O)c1cccc2ccccc12 | -97.3% (inactive) |
| COc1cccc(C(=O)CC(=O)C(=O)Nc2ccc(C)cc2Cl)c1 | 4.92% (inactive) |
| COc1ccc(NC2=NCC(Cc3ccc(Br)cc3)S2)cc1 (configuration not stated) | 57.7% (inactive) |
| O=C(O)c1ccc(C=NNC(=O)c2cccc3ccccc23)cc1 | -1.92% (inactive) |
| O=C(N/N=C/c1ccc(O)cc1O)c1ccc(CN2C(=O)c3cccc4cccc2c34)cc1 | -69.9% (inactive) |
| O=c1oc2ccccc2c(O)c1/C=N/c1ccccn1 | -2.45% (inactive) |
| Cc1nnc(NC(=O)CSc2nnc(Cc3cccn3C)n2CCc2ccccc2)s1 | -2.3% (inactive) |
| COc1ccc(O)c(/C=N/NC(=O)c2ccc(OCc3cccc(Br)c3)cc2)c1 | 22.7% (inactive) |
| Cc1cccc(/C=N/NC(=O)CNc2cccc3ccccc23)n1 | 3.88% (inactive) |
| CCOc1ccc(OCc2cccc(C(=O)N3CCCC3)c2)cc1 | 31.9% (inactive) |
| O=C(O)c1c2c(nc3ccccc13)/C(=C/c1ccc(O)cc1)CC2 | -0.558% (inactive) |
| O=[N+]([O-])c1ccc(O)c(/C=N/Nc2ncnc3c2cnn3-c2ccccc2)c1 | 0.818% (inactive) |
| COc1cccc(/C=N/Nc2ncnc(Cl)c2N)c1O | -99.6% (inactive) |
| O=C(/C=C/Nc1cccc(C(F)(F)F)c1)C(F)(F)F | 9.44% (inactive) |
| CSc1ccccc1OCc1cc(C(=O)N2CCC[C@H]2C(N)=O)no1 | 18.8% (inactive) |
| Cc1ccc(C(=O)Nc2ccc3ncccc3c2)cc1 | -2.36% (inactive) |
| Cc1nnc(SCC(=O)N2CCC(c3noc4ccc(F)cc34)CC2)s1 | -92.2% (inactive) |
| NC(=O)c1sc2nc3c(c(-c4cccs4)c2c1N)CCCCC3 | -17.8% (inactive) |

| SMILES | activity change, negative = inhibition |
| --- | --- |
| S=C1SCN(Cc2ccccc2)CN1Cc1ccco1 | 12.6% (inactive) |
| O=C1c2ccccc2C(O)N1Cc1ccccc1 (configuration not stated) | 5.47% (inactive) |
| Cc1[nH]n(-c2ccc(Br)cc2)c(=O)c1/C=N/NC(=O)c1ccccc1 | -87.3% (inactive) |
| Cc1cc(C(=O)CSc2nnc(-c3cccs3)o2)c(C)n1-c1ccccc1 | -4.58% (inactive) |
| CC1=C(C(=O)OCc2ccc3c(c2)OCO3)C(c2ccc(Cl)cc2)NC(=O)N1 (configuration not stated) | -87.8% (inactive) |
| CC(=O)Oc1ccc(C(=O)Nc2cccnc2)cc1 | -6.76% (inactive) |
| O=C(O)c1cccc(Nc2ccnc(Nc3cccc(C(=O)O)c3)n2)c1 | -17.6% (inactive) |
| O=C(CN1C(=O)c2ccccc2S1(=O)=O)Nc1ncc(Cl)cc1Cl | -4.81% (inactive) |
| Oc1[nH]c2ccccc2c1N=Nc1c(F)c(F)c(Cl)c(F)c1F | -13% (inactive) |
| CN(C)c1ccc(-c2nc3ccccc3n2C)cc1 | 12.4% (inactive) |
| COc1ccc(C(=O)N=c2nc3ccccn3s2)cc1 | -14.4% (inactive) |
| COc1ccc(C(Nc2ccccn2)c2oc(CO)cc(=O)c2O)cc1 (configuration not stated) | -3.88% (inactive) |
| C[C@@H]1CN([C@@H](C)CO)C(=O)c2cc(NC(=O)Nc3ccccc3)ccc2O[C@H]1CN(C)C(=O)Nc1cccc2ccccc12 | 27.7% (inactive) |
| CCCC(=O)NC(c1ccc(C(C)C)cc1)c1ccc2cccnc2c1O (configuration not stated) | -83.8% (inactive) |
| CCCCC(=O)NC(c1ccc(OC)c(OC)c1)c1ccc2cccnc2c1O (configuration not stated) | -81.1% (inactive) |
| CCCC(=O)NC(c1ccc(C)cc1)c1ccc2cccnc2c1O (configuration not stated) | -68.9% (inactive) |
| CCC(=O)NC(c1ccc(C)cc1)c1ccc2cccnc2c1O (configuration not stated) | -80.4% (inactive) |
| COc1cccc(C2=CC(=O)C[C@H](c3ccc4c(c3)OCO4)C2)c1 | -1.55% (inactive) |
| C[C@@H]1CN([C@@H](C)CO)S(=O)(=O)c2ccc(/C=C/c3ccccc3)cc2O[C@@H]1CN(C)Cc1ccc(C(=O)O)cc1 | 89.4% (inactive) |
| CCCCCN=Cc1c(C)[nH]n(-c2nc3ccccc3s2)c1=O | -4.71% (inactive) |
| O=C(OCc1nc2ccccc2s1)[C@@H]1CCCN1S(=O)(=O)c1ccccc1F | 17.3% (inactive) |
| CCOc1ccc(N(C(C)C(=O)N2CCCCCC2)S(C)(=O)=O)cc1 (configuration not stated) | -3.25% (inactive) |

| SMILES | activity change, negative = inhibition |
| --- | --- |
| CCSc1nnc(NC(=O)CSc2nnc(-c3c[nH]c4ccccc34)n2CC)s1 | 40.4% (inactive) |
| O=C(/C=C1\NC2(CCCC2)Cc2ccccc21)C(=O)N/N=C/c1ccccc1O | -21.8% (inactive) |
| CCSc1nc2ccc(OC)cc2cc1C#N | 5.68% (inactive) |
| COC(=O)c1[nH]c2ccc(C)cc2c1NC(=O)NC1CCCCC1 | 13.7% (inactive) |
| O=C(C1CCCCC1)N1CCN(c2ncccn2)CC1 | -7.76% (inactive) |
| O=C1c2ccccc2C(=O)c2cc(N3CCCCC3)ccc21 | 5.87% (inactive) |
| N/C(=N\OC(=O)c1ccccc1)c1ccccn1 | 6.51% (inactive) |
| O=C(Nc1ccc(Cl)cc1)Nc1nnc(CSCc2ccc(Cl)cc2)s1 | -9.55% (inactive) |
| Nc1ccn(C2CCCO2)c(=O)n1 (configuration not stated) | 0.032% (inactive) |
| COc1ccc(C(=O)Nc2nnc(SCC(=O)NC3CC3)s2)cc1 | 5.05% (inactive) |
| CCOc1ccc(C(=O)Nc2nnc(SCC(=O)NCC3CCCO3)s2)cc1 (configuration not stated) | 27.3% (inactive) |
| CSc1nc(C)cc(C)c1C#N | 8.86% (inactive) |
| COC(=O)[C@@]1(C)[C@H]2C(=O)N(Cc3ccccc3)C(=O)[C@H]2[C@H]2CN=C(SCc3ccc(Cl)cc3)N21 | -98.7% (inactive) |
| Cc1cccc(NC(=O)c2cnc3ccccn3c2=O)c1 | -11.4% (inactive) |
| COCCNC(=O)C1CCC(CNS(=O)(=O)c2ccccc2)CC1 (configuration not stated) | -3% (inactive) |
| NC(=S)NN=Cc1nccc2c(C(F)(F)C(F)(F)C(F)(F)F)cccc12 | -99.4% (inactive) |
| NC(=S)NN=Cc1nccc2c(C(F)(F)F)cccc12 | -100% (inactive) |
| O=C(Nc1ccccc1)c1cn2ccccc2n1 | -9.66% (inactive) |
| COC(=O)CSc1ncnc2c1sc1nc3c(cc12)COC(C)(C)C3 | -2.11% (inactive) |

— PubChem BioAssay AID588398 (Broad Institute, 2011)
